Screens as filed in PubChem BioAssay.
Rows were chosen to be rich in hits. Some 2.6% of all compounds tested hit in one or more screens of this group.
HEK293 tox: cytotoxicity counter-screen for GLP-1 receptor inverse agonists. HEK293 cAMP-luciferase reporter cells, luminescence, 24 h. Potency, µM (top dose mostly 38.3 µM), for inactives: at the highest dose activity change, negative = inhibition, hits mostly inhibitors. actives 0.13% (n = 410,000). AID 624418;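 further: loss of luciferase light is scored as toxicity; on the % scale 0 is the no-effect control and ±100 the full control effect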
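Seeding density was 200 cells/uL; after overnight-length (12 h) culture, 23 nL compounds went on for 24 h at 37 °C. Readout used a luciferase detection reagent, luminescence taken after 12 min at room temperature.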
BRCA1 expr up: BRCA1 expression activation | MCF7-BRCA1-FFLuc reporter, luminescence, 48 h; response scale: scaled: vehicle 0%, 10 µM genistein 100% | Potency, µM (doses to about 46.1 µM), without a hit: at the highest dose activation, usual class: activators | actives 1.1% (n = 380,000) | AID 624202; further: nearly all actives have a fitted effect of over 80% in size
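Using MCF7 cells harboring a BRCA1 firefly luciferase reporter, plated 2 h before compound pinning, the screen measured luminescence after 48 h incubation. Responses were normalized to DMSO and 10 microM genistein, then fitted for concentration-effect.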
GLP-1R agonist: agonists of human GLP-1 receptor. P43220. HEK293 GLP-1R CRE-luciferase, luminescence, 4-6 h; cells express a hypersensitive GLP-1R form. Potency, µM (doses to about 45.6 µM), without a hit: at the top dose activation, usual class: activators. actives 0.007% (n = 380,000); further: % of control where 0% means no effect
Target sequence (P43220 whole entry, looked up): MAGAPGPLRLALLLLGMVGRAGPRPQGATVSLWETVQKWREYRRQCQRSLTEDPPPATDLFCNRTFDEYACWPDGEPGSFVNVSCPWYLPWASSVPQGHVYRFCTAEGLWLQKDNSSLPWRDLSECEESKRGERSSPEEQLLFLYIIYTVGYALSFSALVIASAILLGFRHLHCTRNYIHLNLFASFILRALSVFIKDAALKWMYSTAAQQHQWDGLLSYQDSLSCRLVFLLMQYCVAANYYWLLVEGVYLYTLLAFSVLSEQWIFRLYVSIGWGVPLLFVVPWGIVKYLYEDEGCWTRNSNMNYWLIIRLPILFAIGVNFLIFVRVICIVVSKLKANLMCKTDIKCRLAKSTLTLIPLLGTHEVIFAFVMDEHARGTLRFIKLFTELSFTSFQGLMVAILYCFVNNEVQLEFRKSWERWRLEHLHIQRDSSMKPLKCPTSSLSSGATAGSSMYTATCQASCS
GLP-1R inv ag: GLP-1 receptor (human) inverse agonism; Potency, µM (highest dose often 38.3 µM), inactives show at the highest dose activity change, negative = inhibition, usual class: inhibitors; actives 1.6% (n = 410,000); AID 624417; HEK293 GLP-1R CRE-luciferase, luminescence, 24 h; GLP-1R form is constitutively active; P43220; further: on the % scale 0 is the no-effect control and ±100 the full control effect; nearly all actives have a fitted effect of over 55% in size
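Constitutively active GLP-1R drives a cAMP-responsive luciferase in stably transfected HEK293 cells; test compounds are added after overnight (12 h) attachment and left 24 hr, and signal loss in luminescence marks inhibition.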
Starred values were filed as active, the others as inactive; ? = inconclusive; · = no result shown; [ ] = remark or other dose. The call rests on the fitted dose curve; in most records, active means well fitted curve in the direction sought with a large enough effect; inconclusive means small, poorly fitted or top-dose-only effect, or another doubt; inactive means no such curve, though single readings can be large; an effect the other way counts as inactive or inconclusive. Potency means the concentration at half of the fitted maximal effect.

SMILES	HEK293 tox	BRCA1 expr up	GLP-1R agonist	GLP-1R inv ag
O=C(NNC(=O)c1cc(-c2cccnc2)nc2ccccc12)Nc1ccc(Cl)cc1	-1.0%[0.307 µM]	-20.9%	-21.6%	9.0%[0.307 µM]
Nc1ccc2c(c1)C=C/C2=C\c1ccccc1	·	3.98µM*	·	·
CC(C)Cn1c(N2CCN(CC(=O)Nc3ccc(Cl)cc3)CC2)nc2ccccc21	-24.5%	-10.2%	7.1%	10µM*
CN(C(=O)Cn1nc(C(=O)O)c2ccccc2c1=O)C1CCCCC1	10.8%	-1.2%	0.5%	8.4%
O=c1oc(-c2cccs2)nc2sc3c(c12)CCCCC3	-21.6%	10µM*	0.3%	-4.6%
O=C(c1ccc2nc(N3CCOCC3)sc2c1)N1CCCC1	-26.3%	0.0%	7.1%	14.3%
CCCOc1cccc(C(=O)Nc2ccc(-c3cc4ccccc4oc3=O)c(C)c2)c1	13.2%	·	·	3.98µM*
COc1ccc(S(=O)(=O)Nc2ccc(-c3cn4ccsc4n3)cc2)cc1C	-2.5%	0.1%	-4.9%	24.0%
Cc1ccc(C2(c3ccccc3)NC(=O)N(CC(=O)NCc3ccccc3)C2=O)cc1C (centres undefined)	-16.7%	-33.2%	-0.3%	6.31µM*
Cc1ccc(S(=O)(=O)N2CCC[C@H]2C(=O)Nc2ccc(F)cc2C)cc1	-0.8%	-11.7%	-0.6%	-14.4%
CCNC(=S)N/N=C/c1cc(C)n(-c2ccc(Cl)cc2)c1C	16.8%[7.66 µM]	83.7%	0.1%	-8.1%[7.66 µM]
CCCCCCn1c(=O)n2n(c1=O)C[C@]1(OC(=O)NCC3CCCCC3)CN(S(=O)(=O)c3ccc(C)cc3)C[C@]1(O)C2	-20.5%	-68.7%	-3.3%	10µM*
Cc1oc(-c2ccccc2)cc1C(=O)Nc1cccc(C(=O)O)c1	2.0%	7.1%	-10.9%	6.9%
Cc1ccc(C)c(N2CCN(C(=O)C3CCCN(Cc4nc(-c5cccc(Cl)c5)oc4C)C3)CC2)c1 (centres undefined)	-4.4%	·	·	-0.4%
O=C(NCc1ccco1)c1cc(-c2ccc(F)cc2)on1	2.5%	8.91µM*	-14.2%	0.0%
O=C(Cn1cnc2ccccc2c1=O)c1ccc(Cl)cc1	-13.1%	8.91µM*	5.7%	-0.6%
O=C(CCCc1ccccc1)N1CCN(C2CCCCC2)CC1	0.8%	5.01µM*	-3.5%	-4.9%
CCC(=O)NCC(c1cccs1)N1CCOCC1 (centres undefined)	0.3%	1.6%	-2.1%	-5.1%
COc1ccc(C(=O)C[n+]2ccc(Cl)c3ccc(Cl)cc32)cc1	·	7.0%	·	·
O=C(NC(c1ccc(Cl)cc1)c1ccsc1)C1CCN(Cc2ccc(Oc3ccccc3)cc2)CC1 (centres undefined)	-23.7%	-52.1%	1.7%	10µM*
O=S(=O)(c1ccc(S(=O)(=O)N(Cc2ccccc2)Cc2ccco2)cc1)N1CCCC1	2.3%	-17.1%	-13.2%	0.0%
CCN(CC)CCOc1ccc2c(c1)C(=NO)c1cc(OCCN(CC)CC)ccc1-2	?	-97.1%	-2.6%	?
CN(C)C1=NCCN1CCCCc1ccccc1	12.1%	1.6%	-3.1%	-1.7%
CC1Cc2ccccc2N1C(=O)COc1ccc2c(c1)OCO2 (centres undefined)	-6.3%	3.16µM*	?	?
CCCCCC(=O)N1C[C@@H](O)[C@H](n2cc(C3CC3)nn2)C[C@@H]1c1ccc(C)cc1	2.7%	4.2%	-3.5%	13.0%
SMILES	HEK293 tox	BRCA1 expr up	GLP-1R agonist	GLP-1R inv ag
COc1cc(CN(C)C(C)C(=O)Nc2ccc([N+](=O)[O-])cc2Cl)ccc1OC(F)F (centres undefined)	4.6%	-16.5%	-2.0%	0.1%
Clc1ccc(/C=N/Nc2ncnc3ccccc23)cc1Cl	2.24µM*	-64.0%	-2.9%	?
CCC1CCCCN1CCCNC(=O)C(C)n1nc(C)c2sc3ccccc3c2c1=O (centres undefined)	?	-7.7%	-5.9%	7.94µM*
O=C(COC(=O)C12CC3CC(CC(Br)(C3)C1)C2)NCc1ccco1	·	9.3%	·	·
OCCN1CCN(C2CCC(c3ccc(F)cc3)c3ccc(F)cc32)CC1 (centres undefined)	?	-41.2%	0.9%	2µM*
CC(C)CCn1c(=O)c2ccccc2c2ccccc2c1=O	-14.0%	-30.2%	-11.5%	10µM*
Cc1ccccc1C1c2[nH]c3ccccc3c2C[C@H]2C(=O)N(C3CC3)CC(=O)N12 (some centres undefined)	-0.3%	-14.7%	10.3%	?
O=c1c2ccccc2nc2ccc(NCc3ccco3)nn12	12.7%	3.55µM*	1.3%	56.1%
C/C(Cl)=C\Cn1c(O)c(N=NC(N)=S)c2cc(Br)ccc21	-26.0%	-87.8%	21.9%	8.91µM*
CCOc1ccc(-c2csc(C3COc4ccccc4O3)n2)cc1 (centres undefined)	-18.5%	10µM*	-3.3%	20.5%
CCc1c(C#N)c(SCc2c(C)noc2C)nc2c1C(=O)CC(C)(C)C2	7.2%	-41.0%	3.2%	8.91µM*
CCCCCC1CC1C(=O)N/N=C/c1ccc(N(C)C)cc1 (centres undefined)	-6.6%	-7.4%	11.6%	7.94µM*
O=C(Nc1ccccn1)C(=O)Nc1ccccn1	-16.0%	?	-0.3%	-23.9%
COc1cc(OC)cc(-c2noc(-c3csc([C@@H]4O[C@H](CO)[C@H](O)[C@H](O)[C@H]4O)n3)n2)c1	?	4.2%	0.5%	?
Cc1cc(C)nc(NC(=O)/C=C/c2ccc(Cl)cc2Cl)c1	-3.4%	6.31µM*	8.4%	?
CCOc1cc(CNCCCN2CCOCC2)cc(Br)c1OCc1ccccc1Cl	?	-64.4%	5.3%	4.47µM*
Cc1ccccc1Cn1cc(S(=O)(=O)c2ccc(Cl)cc2)c(=O)c2cc3c(cc21)OCO3	1.8%	4.0%	-1.5%	4.0%
O=C(Cn1c(=O)oc2cc(S(=O)(=O)N3CCCCC3)ccc21)NCc1ccc(Cl)cc1	-19.3%	-35.7%	·	12.6µM*
O=C(CC(c1ccccc1)c1ccccc1O)NCc1ccco1 (centres undefined)	-7.4%	-24.3%	-7.7%	?
CC(=O)c1c(C)nc2ccccc2c1N	12.0%	8.5%	-14.0%	-0.5%
CC1CCc2nc(N)c(C#N)c(-c3cccnc3)c2C1 (centres undefined)	7.5%	0.0%	-2.6%	0.891µM*
CC1CCc2c(C(=O)Nc3ccccn3)csc2C1 (centres undefined)	10.7%	?	17.1%	?
O=C(Cn1c(=O)nc(-c2ccccc2)c2cc(Cl)ccc21)N1CCN(c2ccc(F)cc2)CC1	-8.0%	·	·	6.0%
Nc1nc(-c2ccc(NC(=O)c3ccco3)cc2)cs1	-4.5%	-24.2%	5.4%	7.94µM*
O=C(/C=C/C(=O)N1CCc2ccccc2C1)N1CCc2ccccc2C1	12.7%	-1.8%	-6.4%	8.3%
SMILES	HEK293 tox	BRCA1 expr up	GLP-1R agonist	GLP-1R inv ag
CCC[n+]1c(/C=C/c2c(OC)cc(OC)cc2OC)ccc2ccccc21	·	-2.4%	·	·
Cc1ccc(SCC(=O)N2c3ccccc3Sc3ccccc32)cc1	21.5%	-24.3%	1.6%	7.94µM*
CN(C)C(CNC(=O)c1ccc(Cl)c(S(=O)(=O)N2CCCCCC2)c1)c1ccccc1 (centres undefined)	-0.2%	-20.3%	9.2%	7.94µM*
CCC(CC)C(=O)Nc1cc(-c2cccc(C)c2)nn1-c1ccccc1	0.5%	-0.5%	·	?
CC(c1nc2ccccc2n1Cc1ccccc1)N1CCCCC1 (centres undefined)	?	-12.1%	11.1%	1.26µM*
CCN(CC)S(=O)(=O)c1ccc(OC)c(NC(=O)OCc2ccccc2)c1	-1.3%	-17.5%	17.4%	?
Cc1cccc(OCc2nc(-c3ccccn3)n[nH]2)c1	?	35.3%	15.7%	?
Nc1c(C(=O)N2CCCCC2)sc2nc3c(cc12)CCCC3	9.4%	5.62µM*	11.2%	4.8%
